# Source: PubChem BioAssay (Tox21)
# A number with no mark means an inactive call. Activity calls are given as the source filed them. Calls come from the whole dose curve; as a rule, active = well fitted curve in the direction sought with a large enough effect in the repeat runs; inconclusive = weak or mixed curves; inactive = flat fitted curve, though single readings scatter.
# Assay: qHTS assay to test for compound auto fluorescence at 590 nm (red) in HEK293 cells (AID 720679)
# Conditions: red autofluorescence 540/590 nm; series mostly up to 91.3 µM
# Description: National Center for Advancing Translational Sciences [NCATS]
# NIH Chemical Genomics Center [NCGC]
# U.S. Environmental Protection Agency [EPA]
# National Institutes of Environmental Health Sciences [NIEHS]
# National Toxicology Program [NTP]
# U.S. Food and Drug Administration [FDA]
# Compound auto fluorescence often interferes with screening of the compound library against various biological targets and signaling pathways. Some of these compounds may have fluorophoric properties. Such properties may interfere with the assay outputs resulting in false positives and/or negatives. To decrease such complications and ensure the compound activities are relevant in terms of biological response, the Tox21 10K compound library was screened for auto fluorescence.
# From the fluorophores used as reporter signals in our screening assays, the auto fluorescence equivalencies of compounds against three fluorophores have been evaluated: Triamterene, Fluorescein and Rose Bengal sodium for blue, green and red fluorescence, respectively. The fluorescence intensities were measured using Excitation/Emission wavelengths at 405/460nm, 485/535nm and 540/590nm for blue, green and red labels, respectively. This assay includes the red fluorescence data.
# Tox21 Assay Protocol Summary:
# 2,000 HEK293 cells in 5 uL of culture medium containing 10% dialyzed FBS per well were dispensed into black wall/clear bottom 1536-well plates using a Multidrop Combi Dispenser (Thermo Scientific). The assay plates were incubated for 4-5 hr at 37C to allow cell attachment to the well bottom, followed by the transfer of 23 nL compound or DMSO vehicle by a pintool work station (Kalypsys, San Diego, CA). After the assay plates were incubated overnight at 37C and 5% CO2, fluorescence intensities in the assay plates were measured by an Envision (PerkinElmer, Shelton, CT) plate reader using three labels for measuring blue, green and red fluorescence at […] 460, 535 and 590nm respectively.
# % is set by controls: 0 for no effect and ±100 for the full control effect.
Structure (SMILES),outcome,"fluorescence, % of fluorescent control"
COc1c(N2CCNC(C)C2)c(F)cc2c(=O)c(C(=O)O)cn(C3CC3)c12 (stereo not given),inactive,
Cc1nc2ccc(CN(C)c3ccc(C(=O)N[C@@H](CCC(=O)O)C(=O)O)s3)cc2c(=O)[nH]1,inactive,
C=CN1CCCCCC1=O,inactive,
Cc1cccc(C)c1NC(=O)CC12CCCN1CCC2,inactive,
O=S(=O)(O)c1cccc2ccccc12,inactive,
CC(N)C12CC3CC(CC(C3)C1)C2 (stereo not given),inactive,
CCNS(=O)(=O)c1ccc(C)cc1,inactive,
CNC(=O)Nc1ccc(Cl)c(Cl)c1,inactive,
CCCOC(=O)CC,inactive,
Cc1ccc(C(=O)c2ccc(CC(=O)O)n2C)cc1,,0.256% [at 18.6 µM]
CC1OC1C1CCC2(C)OC2C1 (stereo not given),inactive,
COc1ccc2cc1Oc1cc3c(cc1OC)CC[N+](C)(C)[C@H]3Cc1ccc(cc1)Oc1c(OC)c(OC)cc3c1[C@@H](C2)[N+](C)(C)CC3,inactive,
CCCn1cc[n+](C)c1C,inactive,
N[C@@H](CCC(=O)O)C(=O)O,inactive,
NC(=O)N[C@@H](CCC(=O)O)C(=O)O,inactive,
CC(C)(C)C(=O)Oc1ccc(S(=O)(=O)Nc2ccccc2C(=O)NCC(=O)O)cc1,inactive,
Nc1ccn([C@@H]2O[C@H](CO)[C@@H](O)C2O)c(=O)n1 (stereo not given in full),inactive,
NCCCC(N)(C(=O)O)C(F)F (stereo not given),inactive,
CCN(CC#N)c1cccc(C)c1,inactive,
O=C1CCCCCCCCCCCCCCO1,inactive,

Structure (SMILES),outcome,"fluorescence, % of fluorescent control"
Nc1ccncc1N,inactive,
Cc1ncc(COP(=O)(O)O)c(C=O)c1O,inactive,
COc1cc(C(=O)OC(COCCC(C)C)CN2CCOCC2)cc(OC)c1OC (stereo not given),inactive,
CCC(C)(CCCC(C)C)OC(C)=O (stereo not given),inactive,
CCO[Si](OCC)(OCC)c1ccccc1,inactive,
CN(C)CCN(C)CCN(C)C,inactive,
CCCCS(=O)(=O)N[C@@H](Cc1ccc(OCCCCC2CCNCC2)cc1)C(=O)O,inactive,
CC(=O)N1C[C@H](O)C[C@H]1C(=O)O,inactive,
CCN(C=O)CC,inactive,
[Ca+2],inactive,
CC(C)=CCC/C(C)=C/C#N,inactive,
C[N+](C)(C)CCCCCCCCCC[N+](C)(C)C,inactive,
Cc1ccccc1N=C(N)N=C(N)N,inactive,
[O-][n+]1cccc(CO)c1,inactive,
CC[N+](C)(CC)CCOC(=O)C1c2ccccc2Oc2ccccc21,inactive,
O=S(=O)(O)c1cc(O)c(O)c(S(=O)(=O)O)c1,inactive,
CC(=O)c1cnccn1,inactive,
CC1(C)OC[C@@H](COC(=O)CCc2ccc(OC[C@@H](O)CNCCNC(=O)N3CCOCC3)cc2)O1,inactive,
CCCc1nn(C)c2c(=O)[nH]c(-c3cc(S(=O)(=O)N4CCN(C)CC4)ccc3OCC)nc12,inactive,
CC(C)(C)OC(=O)c1cccc(N)c1,inactive,
